Data as given in PubChem BioAssay (EPA / NIEHS).
Records with an inconclusive call do not appear. Activity calls are given as the source filed them. The calls were made as follows, unless noted: active = hit-call score of the fitted dose curve at least 0.9, where 1 is the maximum; inactive = score below 0.9.

Assays:
[1] = ATG_NFI_CIS: Attagene CIS-FACTORIAL HepG2 Assay for human Nuclear Factor I (NFI) (AID 2282989); conditions: HepG2 cis-regulatory reporter, NFI response element transcription; actives raise or lower the signal
How it was run: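 Multiplexed cis-reporter system in human HepG2 cells reports native TF activity as reporter mRNA induction 24 h post-dose. Fragments labelled with 6-FAM, HpaI-digested and resolved by capillary electrophoresis; activity fitted both directions versus DMSO.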

[2] = molecular target: Myc proto-oncogene protein (Homo sapiens) (UniProt P01106); assay: ATG_Myc_CIS: Attagene CIS-FACTORIAL HepG2 Assay for human Myelocytomatosis (Myc) Proto-Oncogene Transcription Factor (AID 2282990); conditions: HepG2, Attagene cis-reporter transcription factor activity; actives raise or lower the signal
How it was run: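 After 24 h chemical treatment of HepG2 cells carrying multiplexed cis-regulated reporter constructs, reporter transcripts quantified by RT-PCR and capillary electrophoresis of fluorescent fragments. Gain or loss fitted against DMSO baseline.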

[3] = ATG_NF_kB_CIS: Attagene CIS-FACTORIAL HepG2 Assay for human Nuclear Factor Kappa B (NF-kB) (AID 2282991); conditions: HepG2 Attagene cis-factorial NF-kB reporter mRNA; actives raise or lower the signal
How it was run: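 HepG2, transient multi-reporter transfection, cis promoter elements (endogenous TFs). 24 h exposure. Total RNA → RT → PCR → 6-FAM label → HpaI → CE. Gain/loss vs DMSO.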

[4] = ATG_NRF2_ARE_CIS: Attagene CIS-FACTORIAL HepG2 Assay for human Nuclear Factor Erythroid 2 Related Factor 2 (NFR2) response to Antioxidant Response Elements (ARE) (AID 2282992); conditions: HepG2 Attagene ARE/NRF2 reporter, transcription factor activity; actives raise or lower the signal;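 as to AC50: reporter mRNA level measured by RT-PCR and capillary electrophoresis fluorescence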
How it was run: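 Endogenous transcription factor activity in human liver HepG2 cells is tracked via a cis-element-driven reporter within a multiplexed set. mRNA induction is read by RT-PCR and capillary electrophoresis after 24 h, with DMSO as baseline.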

[5] = ATG_Oct_MLP_CIS: Attagene CIS-FACTORIAL HepG2 Assay for human Octamer-Binding Transcription Factor (Oct) (AID 2282993); conditions: HepG2 Attagene cis-factorial Oct reporter, mRNA; actives raise or lower the signal
How it was run: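 After 24 h compound exposure, transfected HepG2 cells were lysed for total RNA; reporter-specific cDNA was PCR-amplified, fluorescently labelled and sized by capillary electrophoresis. Bidirectional curve fitting used DMSO as baseline.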

[6] = molecular target: Cellular tumor antigen p53 (Homo sapiens) (UniProt P04637); assay: ATG_p53_CIS: Attagene CIS-FACTORIAL HepG2 Assay for human p53 Transcription Factor (AID 2282994); conditions: HepG2 p53 cis-element reporter, Attagene mRNA; actives raise or lower the signal
How it was run: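 Steps: transfect HepG2 with multiplexed cis reporter constructs; dose chemicals 24 h; extract RNA, reverse-transcribe, PCR-amplify reporter sequences; FAM-label, HpaI-digest, resolve fragments by CE. Activity fitted both directions relative to DMSO.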

[7] = BSK_3C_TissueFactor: BioMAP Diversity Plus: 3C Assay for Tissue Factor Biomarker Activity (AID 2282997); conditions: BioMAP 3C HUVEC, tissue factor biomarker readout; actives raise or lower the signal
How it was run: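 Readout: Tissue Factor ELISA. Cells: human primary umbilical vein endothelium. Time: 24 h after dosing. Analysis: bidirectional fit, DMSO baseline.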

[8] = BSK_3C_uPAR: BioMAP Diversity Plus: 3C Assay for Urokinase-type plasminogen activator receptor (uPAR) Biomarker Activity (AID 2282998); conditions: BioMAP 3C HUVEC, uPAR biomarker ELISA; actives raise or lower the signal
How it was run: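 Values derive from bidirectional curve fitting relative to DMSO, which served as baseline of activity. uPAR was measured by ELISA in human umbilical vein endothelial primary cultures 24 h after compound addition.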

[9] = BSK_3C_VCAM1: BioMAP Diversity Plus: 3C Assay for Vascular cell adhesion molecule 1 (VCAM1) Biomarker Activity (AID 2282999); conditions: BioMAP 3C HUVEC, VCAM1 ELISA, cytokine-stimulated; actives raise or lower the signal
How it was run: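 Activity fitted in both directions relative to DMSO, with ELISA measurement of the surface marker on primary HUVEC (3C) at 24 h post-treatment; parallel SRB staining (0.1% SRB, TCA-fixed, 560 nm) flagged overt cytotoxicity.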

[10] = BSK_4H_Eotaxin3: BioMAP Diversity Plus: 4H Assay for Eotaxin 3 Biomarker Activity (AID 2283000); conditions: primary human endothelial cells (HUVEC); actives raise or lower the signal;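 also: CCL26 protein level quantified by ELISA in parallel with SRB cytotoxicity check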
How it was run: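 HUVEC, 24 h post-dose, ELISA for Eotaxin-3/CCL26. Gain or loss of signal fitted bidirectionally vs DMSO baseline.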

[11] = molecular target: human Peroxisome Proliferator-activated Receptor alpha (PPARa), PPARA (gene 5465) (UniProt Q07869); assay: ATG_PPARa_TRANS: Attagene TRANS-FACTORIAL HepG2 Assay for human Peroxisome Proliferator-activated Receptor alpha (PPARa) (AID 2283001; active = hit-call score of the fitted dose curve at least 0.9, where 1 is the maximum)
How it was run: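 Reporter transcripts quantified by RT-PCR plus capillary electrophoresis after 24 h treatment, fitted upward relative to DMSO. Cells: human HepG2 transiently carrying multiple GAL4-UAS reporter units driven by NR-Gal4 chimeras.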

[12] = read-out: Intercellular Adhesion Molecule 1 (ICAM1), ICAM1 (gene 3383); assay: BSK_3C_ICAM1: BioMAP Diversity Plus: 3C Assay for Intercellular Adhesion Molecule 1 (ICAM1) Biomarker Activity (AID 2283003); conditions: primary human endothelial cells (HUVEC); actives raise or lower the signal
How it was run: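 Chemicals are dosed onto primary human umbilical vein endothelium (3C system). After 24 h, ICAM-1 is measured by ELISA, and responses are fitted bidirectionally relative to DMSO.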

[13] = BSK_3C_Proliferation: Cell Proliferation Assessment in the BioMAP Diversity Plus: 3C Assay (AID 2283006); conditions: primary human endothelial cells (HUVEC)
How it was run: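 Cells (human umbilical vein endothelial, sub-confluent) receive test chemical; after 48 h they are fixed in 10% trichloroacetic acid, stained with 0.1% SRB and read at 560 nm. Activity is referenced to DMSO, fitting increases and decreases.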

[14] = molecular target: Peroxisome proliferator-activated receptor gamma (Homo sapiens) (UniProt P37231); assay: ATG_PPARg_TRANS: Attagene TRANS-FACTORIAL HepG2 Assay for human Peroxisome Proliferator-activated Receptor-gamma (PPARg) (AID 2283007; active = hit-call score of the fitted dose curve at least 0.9, where 1 is the maximum)
How it was run: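 Multiplexed reporter transcription units in HepG2, 24 h dosing, reporter transcripts quantified by fluorescent RT-PCR and capillary electrophoresis. Increase over DMSO scored.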

[15] = molecular target: Nuclear receptor subfamily 1 group I member 2 (Homo sapiens) (UniProt O75469); assay: ATG_PXR_TRANS: Attagene TRANS-FACTORIAL HepG2 Assay for human Pregnane X Receptor (PXR) (AID 2283008; active = hit-call score of the fitted dose curve at least 0.9, where 1 is the maximum)
How it was run: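 HepG2 transfected (FuGene 6) with GAL4-UAS reporter units + PXR-Gal4 chimera; dosed 24 h. Total RNA → oligo(dT) RT → PCR → 6-FAM primer extension → HpaI cut → CE. Gain-of-signal vs DMSO.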

[16] = molecular target: human Peroxisome Proliferator-activated Receptor delta (PPARd), PPARD (gene 5467) (UniProt Q03181); assay: ATG_PPARd_TRANS: Attagene TRANS-FACTORIAL HepG2 Assay for human Peroxisome Proliferator-activated Receptor delta (PPARd) (AID 2283002; active = hit-call score of the fitted dose curve at least 0.9, where 1 is the maximum)
How it was run: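 Read-out is induced reporter mRNA, quantified by RT-PCR with fluorescent labelling and capillary electrophoresis after 24 h dosing. Cells are HepG2 transiently carrying multiple GAL4-UAS reporter units driven by exogenous NR-GAL4 chimeras; DMSO serves as baseline.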

[17] = molecular target: human Retinoic Acid Receptor beta (RARb), RARB (gene 5915) (UniProt P10826); assay: ATG_RARb_TRANS: Attagene TRANS-FACTORIAL HepG2 Assay for human Retinoic Acid Receptor beta (AID 2283004; active = hit-call score of the fitted dose curve at least 0.9, where 1 is the maximum)
How it was run: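 HepG2 cells transiently transfected with multiplexed GAL4-UAS reporter units expressing chimeric NR–Gal4 fusions; 24 h compound exposure. Reporter mRNA quantified by RT-PCR, 6-FAM labelling, HpaI digestion and capillary electrophoresis; gain-of-signal fitted against DMSO baseline.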

[18] = molecular target: Retinoic acid receptor alpha (Homo sapiens) (UniProt P10276); assay: ATG_RARa_TRANS: Attagene TRANS-FACTORIAL HepG2 Assay for human Retinoic Acid Receptor alpha (RARa) (AID 2283005; active = hit-call score of the fitted dose curve at least 0.9, where 1 is the maximum)
How it was run: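 Reporter transcripts, measured by RT-PCR with fluorescent labeling and capillary electrophoresis after 24 h dosing, reflect activity of an exogenous human RARa–GAL4 fusion in transiently transfected HepG2. Fitted for increase relative to DMSO.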

[19] = molecular target: human Retinoic Acid Receptor gamma (RARg), RARG (gene 5916) (UniProt P13631); assay: ATG_RARg_TRANS: Attagene TRANS-FACTORIAL HepG2 Assay for human Retinoic Acid Receptor gamma (RARg) (AID 2283009; active = hit-call score of the fitted dose curve at least 0.9, where 1 is the maximum)
How it was run: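 TRANS format measured activity of exogenous NR-GAL4 fusion (RARg) in transfected HepG2 liver cells after 24 h dosing. Induced reporter RNA was detected by RT-PCR/capillary electrophoresis fluorescence, analysed in the positive direction against DMSO.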

Measured: AC50

Chain of Nuclear receptor subfamily 1 group I member 2 (Homo sapiens) (O75469 whole entry, looked up, the tested form may be a part): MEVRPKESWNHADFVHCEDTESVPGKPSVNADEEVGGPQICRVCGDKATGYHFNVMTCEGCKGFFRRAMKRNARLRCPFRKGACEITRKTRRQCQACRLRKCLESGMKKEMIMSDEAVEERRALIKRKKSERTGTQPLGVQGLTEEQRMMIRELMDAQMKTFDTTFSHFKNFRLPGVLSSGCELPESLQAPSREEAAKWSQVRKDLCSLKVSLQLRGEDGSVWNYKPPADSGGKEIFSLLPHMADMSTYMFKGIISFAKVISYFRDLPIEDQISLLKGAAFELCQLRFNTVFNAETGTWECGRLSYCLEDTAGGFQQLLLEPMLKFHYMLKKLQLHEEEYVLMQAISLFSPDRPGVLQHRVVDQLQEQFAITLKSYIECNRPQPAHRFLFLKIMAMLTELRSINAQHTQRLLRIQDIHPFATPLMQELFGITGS
Chain of Myc proto-oncogene protein (Homo sapiens) (P01106 whole entry, looked up, the tested form may be a part): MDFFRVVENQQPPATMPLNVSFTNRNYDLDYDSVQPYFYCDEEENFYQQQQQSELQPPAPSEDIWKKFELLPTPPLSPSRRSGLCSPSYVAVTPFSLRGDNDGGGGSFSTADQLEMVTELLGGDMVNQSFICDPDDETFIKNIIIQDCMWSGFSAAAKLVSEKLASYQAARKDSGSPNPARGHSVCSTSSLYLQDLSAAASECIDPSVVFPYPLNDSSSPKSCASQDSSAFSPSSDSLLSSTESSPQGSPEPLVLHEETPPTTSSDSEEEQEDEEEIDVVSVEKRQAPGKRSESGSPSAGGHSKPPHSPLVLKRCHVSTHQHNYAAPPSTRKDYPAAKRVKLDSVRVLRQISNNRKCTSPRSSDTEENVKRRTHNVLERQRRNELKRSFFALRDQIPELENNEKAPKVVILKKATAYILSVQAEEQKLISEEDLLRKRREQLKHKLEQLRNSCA
Chain of human Peroxisome Proliferator-activated Receptor alpha (PPARa), PPARA (gene 5465) (Q07869 whole entry, looked up, the tested form may be a part): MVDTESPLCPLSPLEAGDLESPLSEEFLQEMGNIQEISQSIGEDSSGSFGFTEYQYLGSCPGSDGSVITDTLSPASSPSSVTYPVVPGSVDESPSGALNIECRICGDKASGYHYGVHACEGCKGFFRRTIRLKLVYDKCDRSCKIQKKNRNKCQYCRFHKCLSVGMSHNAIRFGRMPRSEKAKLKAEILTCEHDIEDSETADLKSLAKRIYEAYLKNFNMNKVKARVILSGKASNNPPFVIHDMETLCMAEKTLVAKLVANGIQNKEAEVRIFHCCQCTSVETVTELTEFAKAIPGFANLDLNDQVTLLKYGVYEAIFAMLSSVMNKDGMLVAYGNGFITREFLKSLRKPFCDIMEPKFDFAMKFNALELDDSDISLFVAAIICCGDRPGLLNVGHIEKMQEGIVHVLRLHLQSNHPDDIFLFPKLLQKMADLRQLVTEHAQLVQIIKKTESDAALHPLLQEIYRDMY
Chain of human Peroxisome Proliferator-activated Receptor delta (PPARd), PPARD (gene 5467) (Q03181 whole entry, looked up, the tested form may be a part): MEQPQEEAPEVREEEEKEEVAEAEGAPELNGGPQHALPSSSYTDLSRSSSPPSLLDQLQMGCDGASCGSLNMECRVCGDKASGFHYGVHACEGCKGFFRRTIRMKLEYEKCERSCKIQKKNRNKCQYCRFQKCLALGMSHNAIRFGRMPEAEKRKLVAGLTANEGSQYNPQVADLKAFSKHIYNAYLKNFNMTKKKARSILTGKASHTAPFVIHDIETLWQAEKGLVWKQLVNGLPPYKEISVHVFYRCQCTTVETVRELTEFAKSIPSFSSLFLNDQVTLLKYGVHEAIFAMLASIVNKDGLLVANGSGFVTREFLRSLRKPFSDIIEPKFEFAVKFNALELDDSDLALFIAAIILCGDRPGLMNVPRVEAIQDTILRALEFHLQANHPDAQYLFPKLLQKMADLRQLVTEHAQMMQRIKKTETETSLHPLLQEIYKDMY
Chain of Peroxisome proliferator-activated receptor gamma (Homo sapiens) (P37231 whole entry, looked up): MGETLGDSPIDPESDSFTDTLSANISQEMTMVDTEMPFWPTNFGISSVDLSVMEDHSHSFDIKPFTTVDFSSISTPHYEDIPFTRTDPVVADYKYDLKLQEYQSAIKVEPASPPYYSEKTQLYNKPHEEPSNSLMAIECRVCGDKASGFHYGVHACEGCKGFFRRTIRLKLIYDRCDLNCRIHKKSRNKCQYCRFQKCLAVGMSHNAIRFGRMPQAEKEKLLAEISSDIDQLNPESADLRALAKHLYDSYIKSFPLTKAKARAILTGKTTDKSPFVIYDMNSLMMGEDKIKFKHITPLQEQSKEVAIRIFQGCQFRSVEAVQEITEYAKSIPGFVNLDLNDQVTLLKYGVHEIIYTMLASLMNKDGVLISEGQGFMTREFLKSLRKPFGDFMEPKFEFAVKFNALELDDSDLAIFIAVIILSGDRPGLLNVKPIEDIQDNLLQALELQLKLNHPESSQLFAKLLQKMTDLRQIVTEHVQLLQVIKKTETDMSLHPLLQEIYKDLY
Chain of human Retinoic Acid Receptor beta (RARb), RARB (gene 5915) (P10826 whole entry, looked up, the tested form may be a part): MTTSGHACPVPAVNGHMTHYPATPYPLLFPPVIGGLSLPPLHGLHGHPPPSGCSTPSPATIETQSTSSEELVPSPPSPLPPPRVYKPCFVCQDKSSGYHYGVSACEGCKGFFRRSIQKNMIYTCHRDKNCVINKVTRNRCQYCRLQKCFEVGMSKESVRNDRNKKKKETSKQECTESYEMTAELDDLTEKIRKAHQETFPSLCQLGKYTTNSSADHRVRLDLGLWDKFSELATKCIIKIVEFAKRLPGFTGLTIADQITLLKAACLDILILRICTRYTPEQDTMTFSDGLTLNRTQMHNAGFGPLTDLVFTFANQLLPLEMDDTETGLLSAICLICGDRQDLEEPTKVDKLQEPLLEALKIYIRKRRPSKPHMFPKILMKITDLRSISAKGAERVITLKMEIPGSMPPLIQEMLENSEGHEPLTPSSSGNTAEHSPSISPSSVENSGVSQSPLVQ
Chain of Retinoic acid receptor alpha (Homo sapiens) (P10276 whole entry, looked up, the tested form may be a part): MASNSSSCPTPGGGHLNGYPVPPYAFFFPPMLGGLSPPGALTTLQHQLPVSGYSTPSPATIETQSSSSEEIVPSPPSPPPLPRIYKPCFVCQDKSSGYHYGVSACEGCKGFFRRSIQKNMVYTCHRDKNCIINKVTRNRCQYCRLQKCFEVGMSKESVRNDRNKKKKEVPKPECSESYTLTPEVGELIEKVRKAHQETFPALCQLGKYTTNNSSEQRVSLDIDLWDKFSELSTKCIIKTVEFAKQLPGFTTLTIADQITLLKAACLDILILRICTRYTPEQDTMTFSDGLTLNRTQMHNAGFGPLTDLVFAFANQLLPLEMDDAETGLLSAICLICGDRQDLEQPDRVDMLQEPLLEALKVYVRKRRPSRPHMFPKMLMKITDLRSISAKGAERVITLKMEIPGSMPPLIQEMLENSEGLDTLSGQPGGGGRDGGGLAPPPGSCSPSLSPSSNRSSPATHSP
Chain of human Retinoic Acid Receptor gamma (RARg), RARG (gene 5916) (P13631 whole entry, looked up, the tested form may be a part): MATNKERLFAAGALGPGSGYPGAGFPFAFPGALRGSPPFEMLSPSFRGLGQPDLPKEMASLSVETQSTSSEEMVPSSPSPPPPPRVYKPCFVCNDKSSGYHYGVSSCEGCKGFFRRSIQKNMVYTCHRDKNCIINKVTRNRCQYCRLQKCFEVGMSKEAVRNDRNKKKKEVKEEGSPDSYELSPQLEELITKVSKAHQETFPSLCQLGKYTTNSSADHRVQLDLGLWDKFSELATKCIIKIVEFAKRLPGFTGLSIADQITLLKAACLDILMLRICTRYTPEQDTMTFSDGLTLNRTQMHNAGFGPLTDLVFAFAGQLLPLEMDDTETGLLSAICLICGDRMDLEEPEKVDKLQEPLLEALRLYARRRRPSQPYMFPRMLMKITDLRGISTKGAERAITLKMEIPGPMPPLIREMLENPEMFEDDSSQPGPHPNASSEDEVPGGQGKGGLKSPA
Chain of Cellular tumor antigen p53 (Homo sapiens) (P04637 whole entry, looked up, the tested form may be a part): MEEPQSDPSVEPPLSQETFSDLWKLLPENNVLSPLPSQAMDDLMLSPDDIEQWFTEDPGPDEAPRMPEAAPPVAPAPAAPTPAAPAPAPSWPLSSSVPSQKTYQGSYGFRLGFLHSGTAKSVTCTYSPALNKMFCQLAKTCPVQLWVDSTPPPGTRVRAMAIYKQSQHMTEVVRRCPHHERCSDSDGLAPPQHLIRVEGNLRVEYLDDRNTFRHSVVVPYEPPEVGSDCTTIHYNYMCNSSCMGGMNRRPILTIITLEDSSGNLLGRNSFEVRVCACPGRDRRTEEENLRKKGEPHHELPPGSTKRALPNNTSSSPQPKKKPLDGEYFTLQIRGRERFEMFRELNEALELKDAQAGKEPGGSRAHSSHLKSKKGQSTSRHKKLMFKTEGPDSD

OCC(CO)n1cnc(-c2ccc(F)cc2)c1-c1ccnc(Oc2ccccc2)n1
active: [4] 25.3 µM | [15] 6.83 µM
not listed: [16] | [17] | [18] | [19]
inactive: all other assays above

NC=O
not listed: [6] | [14]
inactive: all other assays above
